Compounds with a hit are over-represented: about 9% of the library has one in this group of screens.
PLK1 PBD block = inhibitors of human PLK1 polo-box domain binding; P53350; 2.8% of 360,000 active; Potency, µM, most hits filed as inhibitors; Plk1 PBD binding of FITC phosphopeptide, fluorescence polarization; note: series mostly up to about 57 µM; nearly all actives have a fitted effect of over 65% in size
ALOX12 inh = inhibitors of human 12S-lipoxygenase ALOX12; purified 12hLO, xylenol orange hydroperoxide absorbance; Potency, µM (series often up to 108 µM), most hits filed as inhibitors; 1.1% of 580,000 active
Target sequence (P18054 whole entry, looked up): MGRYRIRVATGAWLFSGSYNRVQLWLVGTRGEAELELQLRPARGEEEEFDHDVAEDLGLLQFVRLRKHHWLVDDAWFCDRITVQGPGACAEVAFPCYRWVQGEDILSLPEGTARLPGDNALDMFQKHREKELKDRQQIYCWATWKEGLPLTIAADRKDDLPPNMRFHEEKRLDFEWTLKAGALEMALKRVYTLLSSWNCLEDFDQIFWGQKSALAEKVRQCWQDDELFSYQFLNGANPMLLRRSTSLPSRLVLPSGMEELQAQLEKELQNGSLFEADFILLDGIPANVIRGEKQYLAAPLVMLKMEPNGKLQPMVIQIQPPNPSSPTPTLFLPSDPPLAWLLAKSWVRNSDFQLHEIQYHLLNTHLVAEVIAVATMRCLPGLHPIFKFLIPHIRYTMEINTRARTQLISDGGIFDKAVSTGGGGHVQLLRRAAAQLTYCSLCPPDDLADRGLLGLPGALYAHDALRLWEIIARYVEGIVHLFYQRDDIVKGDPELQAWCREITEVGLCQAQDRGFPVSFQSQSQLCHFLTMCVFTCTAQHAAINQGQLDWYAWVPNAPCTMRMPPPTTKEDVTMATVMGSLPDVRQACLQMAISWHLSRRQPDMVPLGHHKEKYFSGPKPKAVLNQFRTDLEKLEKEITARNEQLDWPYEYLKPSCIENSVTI
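Hydroperoxide product was detected by ferrous iron/xylenol orange as the 573 to 405 nm absorbance ratio. Arachidonic acid at 40 uM (final) was turned over for 30 min at room temperature by 150 nM human 12hLO, pH 7.0 Hepes buffer, after 15 min compound preincubation.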
BAZ2B block = BAZ2B (human) inhibition | Q9UIF8 | AlphaScreen BAZ2B-H3K14Ac peptide displacement | Potency, µM (top dose mostly 114 µM), most hits filed as inhibitors | 4.4% of 360,000 active | AID 504333; note: nearly all actives have a fitted effect of over 60% in size
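AlphaScreen luminescence quantifies BAZ2B engagement of H3K14Ac peptide; the protein and biotinylated peptide are both at 50 nM final, buffer PBS pH 7.4 with 0.01% Tween-20, all steps at room temperature.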
HP1b binding inh = blocks HP1-beta chromodomain binding to methylated histone tails | AlphaScreen HP1-beta / biotin-H3K9me3 peptide binding | Potency, µM (highest dose often 114 µM), usual class: inhibitors | 0.56% of 390,000 active | AID 540317; note: nearly all actives have a fitted effect of over 70% in size
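HP1-beta protein (50 nM final) preincubated 30 min at room temperature with biotinylated H3(1-18)K9me3 peptide (50 nM) in PBS pH 7.4, 0.01% Tween-20, then compound added for 30 min. AlphaScreen streptavidin donor/nickel chelate acceptor beads (10 ug/mL final), 30 min dark, luminescence read.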
JMJD2A Tudor = inhibitors of human JMJD2A Tudor domain. AlphaScreen JMJD2A-Tudor / H3K4me3 peptide binding. 4.4% of 390,000 active. Potency, µM (doses to about 114 µM), usual class: inhibitors. AID 504339. O75164; note: nearly all actives have a fitted effect of over 50% in size
G9a inh = G9a (human) methyltransferase inhibition; Q96KQ7; G9a H3K9 monomethylation, AlphaScreen, 2 h; Potency, µM (top dose mostly 102 µM), usual class: inhibitors; 8.8% of 350,000 active; note: nearly all actives have a fitted effect of over 75% in size
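Readings reflect AlphaScreen signal from monomethyl-H3K9 antibody detection. HMT at 20 nM; substrate b-H3K9 500 nM; cofactor SAM 20 uM; 2 h RT reaction; compounds tested as titrations in qHTS with 15 min preincubation.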
Large screens that a line does not name were inactive. Calls come from the whole dose curve; as a rule, active = well fitted curve in the direction sought with a large enough effect; inconclusive = small, poorly fitted or top-dose-only effect, or another doubt; inactive = no such curve, though single readings can be large; an effect the other way counts as inactive or inconclusive.

CCN(C(=O)Cn1nnc2sc(-c3ccccc3)cc2c1=O)c1cccc(C)c1	ALOX12 inh inconclusive, JMJD2A Tudor inconclusive, G9a inh 4.5µM (no result: PLK1 PBD block)
CCC(=O)c1ccc(N2CCN(S(=O)(=O)c3ccccc3)CC2)c(F)c1	none
Cn1c(SCC(=O)c2ccc3c(c2)Cc2ccccc2-3)nnc1-c1ccccc1	BAZ2B block inconclusive, G9a inh 35µM
CCOc1cc(/C=C/c2cc(C(=O)O)c3ccccc3n2)ccc1O	ALOX12 inh inconclusive, JMJD2A Tudor inconclusive
CC(C(=O)Nc1ccc(S(=O)(=O)N2CCOCC2)cc1)N1CCN(c2ccccn2)CC1 (configuration not stated)	none
COc1ccccc1Oc1c(C)oc2cc(OC(=O)c3ccco3)ccc2c1=O	none
Cc1cccn2c(=O)c3cc(C#N)c(=N)n(CCCN4CCOCC4)c3nc12	none (no result: BAZ2B block, G9a inh)
C[C@H]1CC[C@@H]2[C@@H](C)[C@H]3[C@H](C[C@H]4[C@@H]5CC=C6C[C@@H](O[C@]7(O[C@H]8O[C@@H](C)[C@@H](O)[C@@H](O)[C@@H]8O)C[C@@H](O[C@@H]8O[C@H](CO)[C@@H](O)[C@H](O)[C@@H]8O)[C@@H](O)[C@H](CO)O7)CC[C@]6(C)[C@H]5CC[C@@]34C)N2C1	none (no result: PLK1 PBD block, ALOX12 inh, BAZ2B block, HP1b binding inh, JMJD2A Tudor)
CC1CCN(S(=O)(=O)c2ccc(NC(=O)C3CSC4(C)CCC(=O)N34)cc2)CC1 (configuration not stated)	BAZ2B block inconclusive, JMJD2A Tudor 79.4µM, G9a inh inconclusive
CCOc1cccc(C(=O)NC(=S)Nc2cccc(NC(=O)c3ccccc3Cl)c2)c1	ALOX12 inh 11µM, BAZ2B block 79µM
c1ccc(C(Nc2cccnc2)c2ccccc2)cc1	none (no result: BAZ2B block, G9a inh)
Cc1c(N/N=C(\C#N)C(=O)c2ccc(Cl)cc2)c(=O)n(-c2ccccc2)n1C	ALOX12 inh 8.91µM, BAZ2B block 25.1µM, JMJD2A Tudor 79.4µM, G9a inh inconclusive
CN(C)CCNC(=O)c1ccc(Sc2ccc(Br)cc2)c([N+](=O)[O-])c1	ALOX12 inh inconclusive, JMJD2A Tudor inconclusive, G9a inh 35µM
CCC(Sc1nc(C)cc(C)n1)C(=O)NC1=NN=C(c2ccc(C)cc2)CS1 (configuration not stated)	ALOX12 inh inconclusive, G9a inh inconclusive
COc1ccc2[nH]c(-c3ccccc3)cc(=O)c2c1	none (no result: PLK1 PBD block, ALOX12 inh, BAZ2B block, HP1b binding inh, JMJD2A Tudor)
COc1ccccc1N1CCN(C2CCCN(S(=O)(=O)c3ccccc3)C2)CC1 (configuration not stated)	none (no result: G9a inh)
Cc1ccc(/C=C/C(=O)Nc2ccc([N+](=O)[O-])cc2)o1	ALOX12 inh 6.31µM, BAZ2B block 50.1µM, G9a inh 28.2µM
OC(COc1ccc2c(c1)OCO2)CN1CCCC1 (configuration not stated)	PLK1 PBD block inconclusive
C=CCN1C(=O)C2(C(C#N)=C(N)Oc3n[nH]c(CCC)c32)c2ccccc21 (configuration not stated)	none
Cc1cc(C)n2nc(C(=O)N3CCCC(Nc4ccc(C(C)C)cc4)C3)cc2n1 (configuration not stated)	none
O=C(O)COc1ccccc1/C=N/NC(=O)c1cccc(S(=O)(=O)N2CCOCC2)c1	BAZ2B block inconclusive, JMJD2A Tudor 40µM, G9a inh 14µM
Cc1nnc(SCc2ccc(Cl)cc2)nc1/C=C/N(C)C	ALOX12 inh 40µM, BAZ2B block inconclusive, G9a inh inconclusive
COc1ccc(-c2c3c(=O)n(C)c(=O)n(C)c3cn2-c2cccc(N)c2)cc1	BAZ2B block inconclusive, HP1b binding inh inconclusive, JMJD2A Tudor inconclusive, G9a inh 11µM (no result: PLK1 PBD block)
O=C(COC(=O)CC1CCCC1)Nc1cc2c(cc1Cl)C(=O)c1ccccc1C2=O	BAZ2B block 56.2µM, JMJD2A Tudor 56.2µM, G9a inh inconclusive
O=C(c1ccncc1)N1CCN(C2CCCCC2)CC1	ALOX12 inh inconclusive, BAZ2B block 50µM, HP1b binding inh inconclusive, JMJD2A Tudor 1.1µM, G9a inh 16µM
COC(=O)/C(=C/c1ccco1)NC(=O)c1ccc(Br)o1	G9a inh 45µM
COc1ccccc1C(=O)Nc1nc2n(n1)C(c1ccc(F)cc1)C=C(c1ccc(Cl)cc1)N2 (configuration not stated)	none (no result: PLK1 PBD block)
C/C=C\C=C\C(=O)N1CC2(CC(c3cccc(NC(=O)COc4ccc(Cl)cc4)c3)=NO2)C[C@H]1C(N)=O (some centres not stated)	ALOX12 inh inconclusive, JMJD2A Tudor inconclusive, G9a inh inconclusive
COC(=O)c1ccc(C)c(NC(=O)CCc2cc(OC)c(OC)c(OC)c2)c1	G9a inh 44.7µM
N#CC1=C(SCC(=O)NCc2ccccc2)NC(=O)CC1c1ccco1 (configuration not stated)	PLK1 PBD block 9.47µM, HP1b binding inh inconclusive, G9a inh inconclusive
O=C(Nc1nnc(C2CCCCC2)s1)C1CC(=O)N(c2ccc(F)cc2)C1 (configuration not stated)	none
O=[N+]([O-])c1cccnc1N1CCC(c2cc(-c3cccc(C(F)(F)F)c3)n[nH]2)CC1	BAZ2B block 35µM, HP1b binding inh inconclusive, G9a inh inconclusive
CC(=O)c1c(C)oc2ccc(NS(=O)(=O)c3ccc(O)c(C(=O)O)c3)cc12	ALOX12 inh 16µM, JMJD2A Tudor inconclusive, G9a inh inconclusive
CC(=O)Nc1cccc(/C(C)=N/NC(N)=S)c1	PLK1 PBD block inconclusive, G9a inh 32µM
COC1(c2ccccc2)NC(=S)NN=C1c1ccccc1 (configuration not stated)	ALOX12 inh inconclusive, G9a inh inconclusive
c1ccc(-c2cncn2-c2ccccc2)cc1	BAZ2B block 50µM, JMJD2A Tudor inconclusive
CSC1=N/C(=C\c2ccc(C)s2)C(=O)S1	none
CCOC(=O)c1c(CN2CCOCC2)n(-c2ccccc2)c2cc(Br)c(O)c(CN(C)C)c12	JMJD2A Tudor inconclusive, G9a inh inconclusive
CC(C)CCN1CCN(C2CCN(c3ccccc3)CC2)CC1CCO (configuration not stated)	none
CCCOc1cc(C)c2c(c1C)C[C@H](C(C)C(=O)NCc1ccc(OC)cc1)CC2 (some centres not stated)	none (no result: PLK1 PBD block, BAZ2B block, HP1b binding inh, JMJD2A Tudor, G9a inh)
COc1cc(C(=O)OCC(=O)NCCCc2ccccc2)ccc1OCC(C)C	none
Cc1ccc(Nc2nnc(SCC(=O)Nc3cccc(S(=O)(=O)N4CCCCC4)c3)s2)cc1	G9a inh 39.8µM
CCC(C)C(NC(=O)c1ccc(Cl)cc1)C(=O)Nc1cccnc1 (configuration not stated)	none
CCN(CC)S(=O)(=O)c1cccc(NC(=O)COC(=O)/C=C/c2cccs2)c1	none
COc1cccc(OCC(O)CN2CCN(c3ncccn3)CC2)c1 (configuration not stated)	none
Nc1c(C(=O)C2CC2)sc2nc3c(cc12)CCC3	G9a inh inconclusive
Cc1ccc(C2Cn3nnc(-c4noc(-c5ccco5)n4)c3CO2)cc1 (configuration not stated)	none (no result: PLK1 PBD block, BAZ2B block, HP1b binding inh, JMJD2A Tudor, G9a inh)

High-throughput results (PubChem)
